Experimental data as given in PubChem BioAssay (NCATS).
Results filed as inconclusive are left out. Entries that show only a call come without a potency. Activity calls are given as the source filed them. The call rests on the fitted dose curve; in most records, active means well fitted curve in the direction sought with a large enough effect; inconclusive means small, poorly fitted or top-dose-only effect, or another doubt; inactive means no such curve, though single readings can be large; an effect the other way counts as inactive or inconclusive.

Tested on: not listed separately
Assay: Validation screen for small molecules that induce genotoxicity in human embryonic kidney (HEK293T) cells expressing luciferase-tagged ELG1 (AID 493106)
Conditions: luminescence; series mostly up to 46.1 µM
Summary of the method: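 Cells were dispensed at 2,000 per well, then 23 nL compound or DMSO was pinned in. After 16 hr at 37 °C and 5% CO2, ONE-Glo reagent was added. Luciferase activity was measured following 30 min at room temperature.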

SMILES | Potency
CN1CC[C@@]2(C)c3cc(O)ccc3N(C)C12 (stereo partly specified) | inactive
CCCN(CCC)C1Cc2cc(OC)c(OC)cc2C1 | inactive
CC(=O)c1c(O)c(C)c(O)c(Cc2c(O)c3c(c(C(=O)/C=C/c4ccccc4)c2O)OC(C)(C)C=C3)c1O | inactive
CCCn1c(=O)c2[nH]c(C3CCCC3)nc2n(CCCOC(=O)c2ccc(S(=O)(=O)F)cc2)c1=O | inactive
NC(N)=Nc1ccc2[nH]c3c(c2c1)C[C@@]1(O)[C@H]2Cc4ccc(O)c5c4[C@@]1(CCN2CC1CC1)[C@H]3O5 | inactive
O=S1(=O)N(CCN2CC=C(c3c[nH]c4cc(F)ccc34)CC2)c2cccc3c2N1CCC3 | inactive
CC(N)c1cccc(Cl)c1Cl (stereo unspecified) | inactive
C=CCN1CC[C@]23c4c5ccc(O)c4O[C@H]2/C(=N/NC(=O)c2ccccc2)CC[C@@]3(O)[C@H]1C5 | inactive
CCS(=O)(=O)Nc1cccc(C(=C2CCCCC2)c2cnc[nH]2)c1 | inactive
NCC(CP(=O)(O)O)c1ccc(Cl)cc1 (stereo unspecified) | inactive
COc1ccc2[nH]c3c(c2c1)CCNC3 | inactive
N[C@@H](Cn1oc(=O)[nH]c1=O)C(=O)O | inactive
CN1C2CCC1CC(OC(c1ccccc1)c1ccccc1N)C2 (stereo unspecified) | inactive

Biological target: ATPase family AAA domain-containing protein 5 (Homo sapiens) (UniProt Q96QE3)
Assay: Validation screen for small molecules that inhibit ELG1-dependent DNA repair in human embryonic kidney (HEK293T) cells expressing luciferase-tagged ELG1 (AID 493107); further: nearly all actives have a fitted effect of over 70% in size; further: potency means the concentration at half of the fitted maximal effect
Conditions: HEK293T ELG1-luciferase level, luminescence, 5-fluorouridine co-treatment, 16 h; series mostly up to 46.1 µM
Summary of the method: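 Cells are dispensed in 1536-well format, then 5-fluorouridine and compound are pinned in. After a 16 hr incubation at 37 °C and 5% CO2, ONE-Glo is added and luciferase measured on a CCD imager.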

ATPase family AAA domain-containing protein 5 (Homo sapiens), sequence (Q96QE3 whole entry, looked up, the tested form may be a part): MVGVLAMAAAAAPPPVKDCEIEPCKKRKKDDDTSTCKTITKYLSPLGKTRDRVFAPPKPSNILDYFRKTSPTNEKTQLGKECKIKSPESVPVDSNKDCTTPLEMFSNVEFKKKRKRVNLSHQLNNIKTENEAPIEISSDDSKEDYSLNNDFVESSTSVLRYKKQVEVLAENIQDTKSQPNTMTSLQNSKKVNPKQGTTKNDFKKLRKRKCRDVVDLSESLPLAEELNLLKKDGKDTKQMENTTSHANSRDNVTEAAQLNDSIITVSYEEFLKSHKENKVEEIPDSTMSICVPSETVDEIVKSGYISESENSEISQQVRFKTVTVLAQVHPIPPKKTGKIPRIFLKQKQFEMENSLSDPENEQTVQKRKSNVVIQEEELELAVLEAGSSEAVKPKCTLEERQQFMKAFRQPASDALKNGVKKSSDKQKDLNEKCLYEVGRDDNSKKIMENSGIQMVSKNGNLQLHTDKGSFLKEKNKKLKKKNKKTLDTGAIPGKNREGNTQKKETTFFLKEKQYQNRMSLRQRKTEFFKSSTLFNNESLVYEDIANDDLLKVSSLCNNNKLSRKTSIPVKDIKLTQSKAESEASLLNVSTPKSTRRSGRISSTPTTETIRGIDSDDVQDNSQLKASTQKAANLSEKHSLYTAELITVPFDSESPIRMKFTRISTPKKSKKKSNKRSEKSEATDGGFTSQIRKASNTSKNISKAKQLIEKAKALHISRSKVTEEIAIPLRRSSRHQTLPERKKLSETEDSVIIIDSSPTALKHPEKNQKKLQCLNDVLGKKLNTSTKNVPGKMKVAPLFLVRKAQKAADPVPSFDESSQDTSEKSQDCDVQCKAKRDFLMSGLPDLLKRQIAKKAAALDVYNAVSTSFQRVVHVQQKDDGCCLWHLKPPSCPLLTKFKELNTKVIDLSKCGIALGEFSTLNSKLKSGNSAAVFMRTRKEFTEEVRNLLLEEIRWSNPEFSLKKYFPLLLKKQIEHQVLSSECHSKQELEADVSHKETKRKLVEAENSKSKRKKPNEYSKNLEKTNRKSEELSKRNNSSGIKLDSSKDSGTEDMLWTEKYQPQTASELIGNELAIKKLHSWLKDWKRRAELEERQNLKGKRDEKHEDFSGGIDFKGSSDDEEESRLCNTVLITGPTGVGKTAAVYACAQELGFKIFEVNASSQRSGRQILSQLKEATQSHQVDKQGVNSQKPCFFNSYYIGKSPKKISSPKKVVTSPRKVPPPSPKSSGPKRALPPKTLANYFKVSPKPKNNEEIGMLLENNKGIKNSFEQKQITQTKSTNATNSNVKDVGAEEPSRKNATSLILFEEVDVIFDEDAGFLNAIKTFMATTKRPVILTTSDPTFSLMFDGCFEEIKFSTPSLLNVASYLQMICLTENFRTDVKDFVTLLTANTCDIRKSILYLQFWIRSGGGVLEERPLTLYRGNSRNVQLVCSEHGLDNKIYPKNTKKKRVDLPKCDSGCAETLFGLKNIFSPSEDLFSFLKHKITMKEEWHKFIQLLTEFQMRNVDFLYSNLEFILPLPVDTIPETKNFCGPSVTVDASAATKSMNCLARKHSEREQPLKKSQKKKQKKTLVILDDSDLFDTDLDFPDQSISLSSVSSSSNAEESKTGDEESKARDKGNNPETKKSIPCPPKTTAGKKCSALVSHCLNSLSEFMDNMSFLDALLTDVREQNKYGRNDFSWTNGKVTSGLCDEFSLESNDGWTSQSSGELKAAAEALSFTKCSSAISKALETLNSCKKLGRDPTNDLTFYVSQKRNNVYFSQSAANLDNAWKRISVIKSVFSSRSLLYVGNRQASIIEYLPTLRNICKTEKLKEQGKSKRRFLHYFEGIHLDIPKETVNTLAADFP

SMILES | Potency
C[C@]12Cc3cn4c(nc3C=C1CCC1C2CC[C@@]2(C)[C@H]1CC[C@@]2(O)C#N)nc1ccccc14 (stereo partly specified) | 7.3 µM (active)
CC1(C(=O)O)C2CCC(O2)C1(C)C(=O)O (stereo unspecified) | 7.3 µM (active)
O=[N+]([O-])c1cc(O)c(O)c([N+](=O)[O-])c1 | inactive
OC1CCCCC1N1CCC(c2ccccc2)CC1 (stereo unspecified) | inactive
CC(N)[C@H](O)c1ccc(O)c(O)c1 (stereo partly specified) | inactive
OCc1cnc[nH]1 | inactive
COc1ccc(CNC(=O)/C=C/c2ccc3[nH]cc(CCN(C)C)c3c2)cc1 | inactive
CCCCCCC(C)(C)c1ccc([C@@H]2C[C@H](O)CC[C@H]2CCCO)c(O)c1 | 16.4 µM (active)
N[C@@H](CCl)C(=O)O | inactive
NC(Cc1ccc(N(CCCl)CCCl)cc1)C(=O)O (stereo unspecified) | inactive
C#CCN[C@H](C)Cc1ccccc1 | inactive
O=C1C=CC(=O)C=C1 | inactive
NNC(N)=O | inactive
Cc1c2ccncc2c(C)c2c1[nH]c1ccccc12 | 16.4 µM (active)
CC(=O)NBr | inactive
CCCN(CCC)C1Cc2cc(OC)c(OC)cc2C1 | inactive
CCCn1c(=O)c2[nH]c(C3CCCC3)nc2n(CCCOC(=O)c2ccc(S(=O)(=O)F)cc2)c1=O | inactive
CC(N)c1cccc(Cl)c1Cl (stereo unspecified) | inactive
CCS(=O)(=O)Nc1cccc(C(=C2CCCCC2)c2cnc[nH]2)c1 | inactive
O=[N+]([O-])c1ccc2nc(N3CCNCC3)ccc2c1 | inactive
COc1ccc2[nH]c3c(c2c1)CCNC3 | inactive
N[C@@H](Cn1oc(=O)[nH]c1=O)C(=O)O | inactive
CN1C2CCC1CC(OC(c1ccccc1)c1ccccc1N)C2 (stereo unspecified) | inactive
